Reference: PubChem BioAssay AID1159580 (chemical genetic matrix, 2015)
Out of some 5,500 compounds screened, about 2,000 (36%) were called active. Not shown: some 18% with an inconclusive outcome. No stated cut-off is given here; in the data, active means normalized growth mostly below about 0.91 (no sharp cut-off); inconclusive means no clear call, values can overlap the other calls; inactive means mostly above about 0.92. The list shows a part of the results.

Experiment: chemical genetic growth profiling, strain panel (AID 1159580);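 further: tested at 20 µM; growth read once vehicle control cultures reached saturation at 30 °C; 1 = growth at the plate median or of vehicle wells; lower values mean less growth of the strain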
Conditions: S. cerevisiae deletion strains, growth OD

Measured: normalized growth

CC(=O)O[C@@](C)(CCC=C(C)C)C1CC=C(C)CC1 (stereo not given in full)
inactive: locus YAL013W, strain DEP1, active compounds read low 1.02 | locus YAL021C, strain ccr4, active compounds read low 1.01 | locus YAL026C, strain drs2, active compounds read low 0.989 | locus YAL030W, strain snc1, active compounds read low 0.987 | locus YBL061C, strain skt5, active compounds read low 0.979 | locus YBR009C, strain hhf1, active compounds read low 1.01 | locus YBR021W, strain FUR4, active compounds read low 1.03 | locus YBR023C, strain chs3, active compounds read low 0.986 | locus YBR171W, strain sec66, active compounds read low 0.981 | locus YBR229C, strain ROT2, active compounds read low 1.02 | locus YBR231C, strain swc5, active compounds read low 0.996 | locus YBR279W, strain paf1, active compounds read low 0.987 | locus YCL011C, strain gbp2, active compounds read low 0.983 | locus YCL016C, strain dcc1, active compounds read low 0.996 | locus YCL029C, strain bik1, active compounds read low 0.992 | locus YCL069W, strain vba3, active compounds read low 0.983 | locus YCR088W, strain abp1, active compounds read low 0.983 | locus YDL005C, strain med2, active compounds read low 0.978 | locus YDL035C, strain GPR1, active compounds read low 1.01 | locus YDL040C, strain nat1, active compounds read low 0.988 | locus YDL074C, strain BRE1, active compounds read low 1.03 | locus YDL101C, strain DUN1, active compounds read low 1.03 | locus YDL185W, strain tfp1, active compounds read low 0.988 | locus YDL192W, strain arf1, active compounds read low 1 | locus YDR001C, strain nth1, active compounds read low 0.991 | locus YDR069C, strain doa4, active compounds read low 0.966 | locus YDR101C, strain arx1, active compounds read low 0.97 | locus YDR137W, strain rgp1, active compounds read low 0.976 | locus YDR159W, strain sac3, active compounds read low 0.982 | locus YDR162C, strain NBP2, active compounds read low 1.05 | locus YDR195W, strain ref2 0.982 | locus YDR297W, strain sur2, active compounds read low 0.974 | locus YDR318W, strain mcm21, active compounds read low 0.997 | locus YDR334W, strain swr1, active compounds read low 0.985 | locus YDR335W, strain msn5, active compounds read low 0.986 | locus YDR388W, active compounds read low 0.994 | locus YDR392W, strain spt3, active compounds read low 0.973 | locus YDR502C, strain sam2, active compounds read low 0.978 | locus YEL003W, strain gim4, active compounds read low 0.993 | locus YEL037C, strain rad23, active compounds read low 0.991 | locus YEL061C, strain CIN8 (second series), active compounds read low 0.978 | locus YEL061C, strain CIN8, active compounds read low 1.02 | locus YER015W, strain faa2, active compounds read low 0.994 | locus YER016W, strain bim1, active compounds read low 0.992 | locus YER110C, active compounds read low 0.985 | locus YER111C, strain swi4, active compounds read low 0.981 | locus YER155C, strain BEM2 (second series), active compounds read low 1.01 | locus YER155C, strain BEM2, active compounds read low 1.02 | locus YER167W, strain BCK2, active compounds read low 1 | locus YFR010W, strain ubp6, active compounds read low 0.973 | locus YGL078C, strain dbp3, active compounds read low 0.995 | locus YGL086W, strain mad1, active compounds read low 0.991 | locus YGL167C, strain pmr1, active compounds read low 0.991 | locus YGL173C, strain kem1, active compounds read low 0.984 | locus YGL227W, strain vid30, active compounds read low 0.986 | locus YGL240W, strain doc1, active compounds read low 0.992 | locus YGL248W, strain PDE1, active compounds read low 1.05 | locus YGL253W, strain hxk2, active compounds read low 0.987 | locus YGR078C, strain PAC10, active compounds read low 1.05 | locus YGR135W, strain pre9, active compounds read low 1.02 | locus YGR229C, strain SMI1, active compounds read low 0.998 | locus YGR252W, strain gcn5, active compounds read low 1.01 | locus YHR013C, strain ard1, active compounds read low 1 | locus YHR027C, strain rpn1, active compounds read low 0.983 | locus YHR030C, strain SLT2, active compounds read low 1.02 | locus YHR079C, strain IRE1 (second series), active compounds read low 0.985 | locus YHR094C, strain hxt1, active compounds read low 1 | locus YHR129C, strain ARP1, active compounds read low 1.02 | locus YHR142W, strain chs7, active compounds read low 0.999 | locus YHR200W, strain rpn10, active compounds read low 0.992 | locus YIL066C, strain RNR3, active compounds read low 1.04 | locus YIL073C, strain SPO22, active compounds read low 1 | locus YIL125W, strain kgd1, active compounds read low 1 | locus YIR030C, strain dcg1, active compounds read low 0.992 | locus YJL092W, strain hpr5, active compounds read low 0.988 | locus YJL095W, strain BCK1 (second series), active compounds read low 0.998 | locus YJL095W, strain BCK1, active compounds read low 1.06 | locus YJL115W, strain asf1, active compounds read low 0.989 | locus YJL129C, strain trk1, active compounds read low 0.981 | locus YJL134W, strain LCB3, active compounds read low 1.01 | locus YJL154C, strain vps35, active compounds read low 0.984 | locus YJL164C, strain tpk1, active compounds read low 0.994 | locus YJL166W, strain qcr8, active compounds read low 0.983 | locus YJL168C, strain set2, active compounds read low 0.999 | locus YJL187C, strain SWE1 (second series), active compounds read low 1.04 | locus YJL187C, strain SWE1, active compounds read low 0.991 | locus YJR043C, strain POL32, active compounds read low 1.04 | locus YKL009W, strain mrt4, active compounds read low 0.962 | locus YKL068W, active compounds read low 0.997 | locus YKL085W, strain MDH1 (second series), active compounds read low 0.994 | locus YKL085W, strain MDH1, active compounds read low 0.994 | locus YKL160W, strain elf1, active compounds read low 0.993 | locus YKL190W, strain CNB1, active compounds read low 1.01 | locus YKR001C, strain vps1, active compounds read low 0.987 | locus YKR026C, strain gcn3, active compounds read low 0.99 | locus YKR091W, strain srl3, active compounds read low 0.982 | locus YLL001W, strain dnm1, active compounds read low 0.993 | locus YLL026W, active compounds read low 0.985 | locus YLL041C, strain sdh2, active compounds read low 1.01 | locus YLR027C, strain aat2, active compounds read low 0.985 | locus YLR039C, strain RIC1, active compounds read low 1.05 | locus YLR058C, strain SHM2, active compounds read low 1.04 | locus YLR102C, strain apc9, active compounds read low 0.986 | locus YLR221C, strain rsa3, active compounds read low 0.972 | locus YLR258W, strain gsy2, active compounds read low 1.01 | locus YLR262C, strain YPT6 (second series), active compounds read low 0.959 | locus YLR262C, strain YPT6, active compounds read low 1.04 | locus YLR268W, strain sec22, active compounds read low 1 | locus YLR320W, strain mms22, active compounds read low 0.975 | locus YLR330W, strain CHS5, active compounds read low 1.03 | locus YLR342W, strain FKS1 (second series), active compounds read low 1.09 | locus YLR342W, strain FKS1, active compounds read low 0.974 | locus YLR357W, strain rsc2, active compounds read low 0.951 | locus YLR370C, strain arc18, active compounds read low 0.983 | locus YLR371W, strain rom2, active compounds read low 0.997 | locus YLR384C, strain iki3, active compounds read low 0.973 | locus YLR418C, strain cdc73, active compounds read low 0.988 | locus YML016C, strain PPZ1, active compounds read low 1.02 | locus YML032C, strain rad52, active compounds read low 1.01 | locus YML120C, strain ndi1, active compounds read low 0.985 | locus YML124C, strain tub3, active compounds read low 0.992 | locus YMR058W, strain fet3, active compounds read low 0.995 | locus YMR078C, strain ctf18, active compounds read low 0.971 | locus YMR125W, strain sto1, active compounds read low 0.983 | locus YMR129W, active compounds read low 1 | locus YMR205C, strain PFK2, active compounds read low 0.988 | locus YMR223W, strain ubp8, active compounds read low 1.04 | locus YMR231W, strain pep5, active compounds read low 0.994 | locus YMR263W, strain SAP30, active compounds read low 1.04 | locus YMR307W, strain GAS1, active compounds read low 1.11 | locus YNL067W, strain RPL9B, active compounds read low 1.04 | locus YNL071W, strain lat1, active compounds read low 0.99 | locus YNL153C, strain GIM3, active compounds read low 1.04 | locus YNL209W, strain ssb2, active compounds read low 0.984 | locus YNL233W, strain BNI4, active compounds read low 1.04 | locus YNL248C, strain rpa49, active compounds read low 0.975 | locus YNL250W, strain rad50, active compounds read low 1.01 | locus YNL271C, strain bni1, active compounds read low 0.998 | locus YNL298W, strain CLA4, active compounds read low 0.996 | locus YNL307C, strain MCK1, active compounds read low 0.996 | locus YNL322C, strain KRE1 (second series), active compounds read low 0.99 | locus YNR049C, strain mso1, active compounds read low 1 | locus YNR052C, strain pop2, active compounds read low 0.995 | locus YOL006C, strain TOP1, active compounds read low 1.14 | locus YOL012C, strain htz1 0.898 | locus YOL147C, strain pex11, active compounds read low 0.984 | locus YOR001W, strain rrp6, active compounds read low 0.973 | locus YOR061W, strain CKA2, active compounds read low 1.03 | locus YOR069W, strain VPS5, active compounds read low 1.01 | locus YOR070C, strain gyp1, active compounds read low 0.982 | locus YOR080W, strain dia2, active compounds read low 0.991 | locus YOR083W, strain WHI5, active compounds read low 0.999 | locus YOR106W, strain vam3, active compounds read low 0.975 | locus YOR136W, strain idh2, active compounds read low 0.988 | locus YOR144C, strain elg1, active compounds read low 0.983 | locus YOR184W, strain ser1, active compounds read low 0.962 | locus YOR265W, strain rbl2, active compounds read low 1 | locus YOR270C, strain vph1, active compounds read low 0.915 | locus YOR290C, strain snf2, active compounds read low 0.989 | locus YOR316C, strain cot1, active compounds read low 1.01 | locus YPL051W, strain arl3, active compounds read low 1.01 | locus YPL078C, strain atp4, active compounds read low 1.02 | locus YPL106C, strain sse1, active compounds read low 1 | locus YPL240C, strain hsp82, active compounds read low 0.974 | locus YPL241C, strain CIN2, active compounds read low 1.01 | locus YPR119W, strain clb2, active compounds read low 0.997 | locus YPR141C, strain kar3, active compounds read low 0.997 | locus YPR163C, strain tif3, active compounds read low 1 | locus YPR167C, strain met16, active compounds read low 1 | strain wtn01, active compounds read low 0.987
